Screens from PubChem BioAssay.
A selection: hits, their analogues and other compounds. The true share with any hit is near 2.8%.
pPAFAH FP inh = pPAFAH (human) enzyme inhibition; inhibition, % at 3.39 µM; recombinant pPAFAH, FP-rhodamine probe fluorescence polarization; Q13093; AID 463082; 330,000 tested, 1.5% active;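 active = inhibition above the mean inhibition across the screen plus 3 SD, cut at about 25% in these data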;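 also: inhibitors block binding of the rhodamine activity-based probe so polarization drops; 0% = enzyme with DMSO and 100% = wells lacking pPAFAH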
PAFAH2 FP inh = PAFAH2 (human) inhibition | 340,000 tested, 0.99% active | recombinant PAFAH2, FP-rhodamine activity probe, fluorescence polarization | Q99487 | inhibition, % at 3.39 µM | AID 492956;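 active = inhibition above the mean over all tested compounds plus 3 SD, cut at about 30% in these data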;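 also: inhibitors block probe labeling of enzyme so polarization drops; 0% = enzyme with DMSO and 100% = wells lacking PAFAH2 protein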
PAFAH1B3 FP inh = blocks human PAF acetylhydrolase 1B catalytic subunit 3 | inhibition, % at 3.39 µM | recombinant PAFAH1B3, FP-rhodamine probe, fluorescence polarization | Q15102 | 340,000 tested, 0.28% active;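 active = inhibition above the screen-wide average of all tested compounds plus 3 SD, cut at about 25% in these data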;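 also: 0% = enzyme with DMSO only and 100% = wells lacking PAFAH1B3 protein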
DAGLB inh = blocks human DAGLB lipase activity; inhibition, % at 5.17 µM; AID 504411; 340,000 tested, 0.059% active; Q8NCG7; HEK293T DAGLB membrane lysate, EnzChek fluorogenic substrate; in the data active = inhibition above about 34%;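 also: 0% = enzyme with vehicle and 100% = wells lacking enzyme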
Target sequence (Q8NCG7 whole entry, looked up): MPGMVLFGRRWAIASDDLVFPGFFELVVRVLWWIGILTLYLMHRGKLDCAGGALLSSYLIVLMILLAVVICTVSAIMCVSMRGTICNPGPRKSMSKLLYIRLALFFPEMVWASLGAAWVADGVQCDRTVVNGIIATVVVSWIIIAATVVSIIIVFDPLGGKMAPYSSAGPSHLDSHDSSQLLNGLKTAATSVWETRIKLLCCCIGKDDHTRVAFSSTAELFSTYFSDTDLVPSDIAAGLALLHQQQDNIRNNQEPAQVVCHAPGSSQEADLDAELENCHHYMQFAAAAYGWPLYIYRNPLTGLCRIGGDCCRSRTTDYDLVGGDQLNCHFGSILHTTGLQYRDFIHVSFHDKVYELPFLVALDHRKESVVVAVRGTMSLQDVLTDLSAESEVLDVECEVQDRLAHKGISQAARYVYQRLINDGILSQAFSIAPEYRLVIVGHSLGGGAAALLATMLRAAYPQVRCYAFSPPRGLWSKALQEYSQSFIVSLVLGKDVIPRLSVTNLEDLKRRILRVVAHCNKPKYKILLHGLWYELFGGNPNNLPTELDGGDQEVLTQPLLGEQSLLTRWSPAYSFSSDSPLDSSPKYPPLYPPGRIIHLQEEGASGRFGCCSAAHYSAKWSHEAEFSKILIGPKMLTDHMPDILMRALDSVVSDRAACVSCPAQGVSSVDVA
PAFAH1B2 inh = PAFAH1B2 (human) inhibition; recombinant PAFAH1B2, FP-rhodamine activity probe, fluorescence polarization; 340,000 tested, 1.2% active; P68402; inhibition, % at 3.39 µM;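 active = inhibition above the mean of all tested compounds plus 3 SD, cut at about 24% in these data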;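 also: 0% = enzyme with DMSO and 100% = wells lacking PAFAH1B2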
HTRA1 inh = inhibitors of human serine peptidase HTRA1; Q92743; recombinant HTRA1, FP-rhodamine activity-based probe, fluorescence polarization; inhibition, % at 5.96 µM; 340,000 tested, 0.5% active; in the data active = inhibition above about 36%;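 also: 0% = enzyme with DMSO and 100% = wells lacking enzyme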
* marks the source's active call; other numbers are inactive results; nt = no result given.

SMILES	pPAFAH FP inh	PAFAH2 FP inh	PAFAH1B3 FP inh	DAGLB inh	PAFAH1B2 inh	HTRA1 inh
Nc1ccc2c(c1)C(=O)c1ccc(N)cc1-2	nt	6.5	4.5	9.3	3.0	16.2
Cc1ccc(S(=O)(=O)NC[C@H]2O[C@@H](n3ccc(N)nc3=O)[C@H](O)[C@@H]2O)s1	nt	nt	nt	-1.5	nt	-2.8
Cc1ccccc1C(=O)NCC(c1ccco1)N1CCc2ccccc2C1 (stereo not drawn)	3.8	3.0	-1.2	-0.5	-0.8	-3.2
CCOc1ccccc1C(=O)OCC(=O)Nc1ncc(C(F)(F)F)cc1Cl	26.8*	4.2	11.2	-0.1	3.9	5.9
COc1ccc(CC2(CO)CCN(S(=O)(=O)c3sccc3C)CC2)cc1	2.9	3.2	0.4	-1.4	0.6	-23.6
CC12CC3CC(C)(C1)CC(C(=O)NNC(=O)c1ccncc1)(C3)C2	3.2	8.3	11.6	0.0	25.4*	4.7
COc1ccc(OC)c(Nc2nc(-c3sc(C)nc3C)cs2)c1	32.6*	6.5	5.5	-0.9	1.7	11.2
CN(C(=O)c1ccccn1)C1(C(=O)NC2CCCCC2)CCCCC1	0.5	13.2	4.9	-1.5	8.7	7.5
Cc1ccc(NC(=O)Cc2nc(CCl)cs2)cc1	31.5*	22.6	-2.6	-0.1	5.1	-8.8
Cc1ccc(CNC(=O)C2CCCN2C(=O)Nc2ccccc2)cc1 (stereo not drawn)	3.5	1.2	7.2	-1.4	7.2	-1.4
O=C(CSc1nc2ccccc2n1-c1ccccc1)Nc1ncc(Cl)cc1Cl	26.6*	-8.6	3.9	-5.0	3.4	-35.1
COc1ccc(CCNC(=O)c2nnc(Cc3ccc(Cl)cc3)o2)cc1OC	28.0*	-6.3	8.5	1.6	-7.9	-6.9
CCOC(=O)Cc1csc(NC(=O)c2sc3nc4ccc(C)cc4cc3c2N)n1	8.8	-5.0	11.8	-3.7	-2.3	-17.3
CC(C)(C)c1ccc(CNC(=O)C2CCCN2C(=O)Nc2ccccc2)cc1 (stereo not drawn)	-2.0	3.0	-0.7	0.7	25.0*	-8.5
CCCCN(C)C(=O)c1nc2ccccn2c1CN1CCSCC1	1.1	2.4	-4.6	-0.5	0.7	-1.6
CN(Cc1ccc(F)cc1)C(=O)CNC(=O)C1CCCCC1	-0.5	0.9	-0.5	2.9	1.0	-1.3
CSc1ncccc1C(=O)OC(C)C(=O)Nc1cccc(S(=O)(=O)N2CCOCC2)c1 (stereo not drawn)	5.4	2.1	12.5	-2.0	-3.2	2.5
COc1cc(Br)c(C2C(C#N)=C(N)Oc3n[nH]c(-c4cccnc4)c32)cc1OC (stereo not drawn)	3.9	2.0	0.8	2.3	-0.4	7.5
CCCCC1=CC2=CC(=O)C(C)(OC(=O)CCC(=O)OC)C(=O)C2=CO1 (stereo not drawn)	38.6*	nt	nt	nt	nt	nt
O=Nc1c(O)[nH]c2ccc(Cl)c(Cl)c12	nt	31.3*	43.3*	-10.8	27.5*	23.9
CCC(CNc1cc(OC)cc2cccnc12)NC1CCCCC1 (stereo not drawn)	25.4*	-0.5	13.3	0.3	4.8	20.9
NC(=O)c1ccc(NC(=O)COC(=O)C2CC3C=CC2C3)cc1 (stereo not drawn)	0.9	-6.8	0.5	-0.8	4.0	-0.6
O=C(Nc1ccc(Br)cc1)c1cccc(S(=O)(=O)Nc2cnc3ccccc3c2)c1	27.1*	2.6	-1.0	0.6	-4.5	-72.9
Cc1ccc(C)c(S(=O)(=O)NNC(=O)c2sc(NS(=O)(=O)c3ccccc3)nc2C)c1	8.1	9.6	5.7	-0.1	9.1	-3.1
COc1ccccc1CNC(=O)CN(CCc1ccccc1)S(C)(=O)=O	-6.2	0.2	2.6	0.3	3.3	-7.3
SMILES	pPAFAH FP inh	PAFAH2 FP inh	PAFAH1B3 FP inh	DAGLB inh	PAFAH1B2 inh	HTRA1 inh
Cc1ccc(S(=O)(=O)N2[C@@H](c3ccc(C#N)cc3)C(C(=O)O)=C[C@H]2CC2CCCC2)cc1	1.6	4.0	-1.3	8.9	26.8*	-12.8
CCOC(=O)N1CCN(Cc2nnc(-c3cccc(Br)c3)o2)CC1	4.3	-4.1	-0.7	-5.8	0.3	2.1
O=C(/C=C/c1ccccc1)CC(O)(c1ccccc1)C(F)(F)F (stereo not drawn)	2.0	9.3	-1.6	13.9	54.8*	-26.2
COc1ccc(OC)c(/C=C2\SC(=S)N(NS(=O)(=O)c3ccc(C)cc3)C2=O)c1	25.7*	13.7	9.4	18.1	-0.5	-53.8
COc1ccc2c(n1)Sc1nc3ccccc3nc1N2	1.5	-7.6	7.7	-65.4	6.2	2.8
COc1ccccc1CNC(=O)CC12CC3CC(CC(Br)(C3)C1)C2	-4.2	0.4	4.8	-3.0	8.6	-0.2
O=C(N/N=C/c1ccc2cccc(OCc3ccccc3)c2n1)c1ccc(Cl)cc1	-32.9	-13.1	6.5	-4.5	5.1	-61.9
COC(=O)C(Cc1ccccc1)NC(=O)CCC(=O)NC(C)CCc1ccccc1 (stereo not drawn)	1.2	-5.1	2.2	-0.4	26.9*	0.7
COc1cccc(CNC(=O)CCc2nc3cc(S(=O)(=O)N4CCOCC4)ccc3n2C)c1	3.2	-2.0	2.6	-1.3	0.8	-1.1
COc1cc(NC(=O)CSc2nnc3ccccn23)cc(OC)c1OC	nt	nt	nt	-0.7	nt	0.4
COC(=O)CCCC1=CC2=CC(=O)C(C)(OC(=O)c3cnc4ccccc4n3)C(=O)C2=CO1 (stereo not drawn)	31.6*	nt	nt	nt	nt	nt
O=C(Cc1ccc(Cl)c(Cl)c1)OCC(=O)c1ccc[nH]1	5.5	-4.0	-2.9	0.4	2.0	-18.7
COc1cc(NC(=O)CCS(=O)(=O)c2ccc3c(c2)n(C)c(=O)c(=O)n3C)cc(OC)c1	-1.8	9.0	5.7	-1.7	0.7	0.8
Cc1ccc(S(=O)(=O)Oc2ccc(/C=C3\C(=N)N4N=C(S(C)(=O)=O)SC4=NC3=O)cc2)cc1	11.4	-6.1	-0.9	6.3	59.8*	-17.8
Cc1cccc(-n2cc(-c3ccccc3)c3c(=O)[nH]cnc32)c1	29.9*	4.3	7.1	0.4	-4.0	-26.1
Cc1cc(N2C(=O)C3C4CC(c5ccccc5)C(C4)C3C2=O)no1 (stereo not drawn)	5.5	11.1	-4.4	-1.4	-0.4	2.6
O=C(Cc1ccc(F)cc1)c1ccc(O)cc1O	6.0	6.1	1.7	-4.7	24.5*	-1.8
COc1ccc(-n2c(SCc3cn4c(C)cccc4n3)nc3ccccc3c2=O)cc1OC	-3.0	-1.3	-1.4	-0.7	-2.3	-18.0
CC(=O)c1sc(C(C)(C)C)cc1NC(=O)CCC(=O)O	1.0	2.2	2.0	1.1	6.0	-0.1
Cn1c(N)c(C(=O)CSc2nn(-c3ccccc3)c(=S)s2)c(=O)n(C)c1=O	nt	1.3	-0.7	2.7	4.8	-34.1
O=C(CSCc1ccc(Cl)cc1)NCc1ccc2c(c1)OCO2	13.0	-1.0	-3.6	-5.2	26.1*	-6.8
O=C(Nc1nc(-c2ccco2)c(-c2ccco2)s1)c1cnccn1	33.1*	nt	nt	nt	nt	nt
O=C(COC(=O)Cc1ccsc1)Nc1ccc(Cl)cn1	27.8*	3.4	5.5	-2.3	2.1	-0.4
CCC(C)[C@H]1COCCS(=O)(=O)N1Cc1ccc(Cl)cc1Cl (stereo partly drawn)	-0.5	-0.5	8.3	-7.0	-1.9	-5.8
